# Active and inactive are the calls of the source.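 Rule for the calls, unless noted: active = fluorescence slope higher than the sample average by over 3 SD (cut at about -0.22 in these data, passing the limit was not always enough); inactive = the rest.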
# Columns and labels:
# [1] = inhibitors of TNFa-induced NFkB p65 translocation, primary screen, imaging, HUVEC, MLSMR starter and 10KST1 sets (AID 438;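 active = inhibition above 20% together with a positive visual image hit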;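 note: compound added about 3h40 before a 20 min TNFalpha stimulation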;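 for inhibition: signal is the nuclear over cytoplasmic p65 intensity ratio per well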); conditions: HUVEC TNFa-induced p65 nuclear translocation; cell count: measured here: nuclei count (cytotoxicity indicator), at 2.08 µM; inhibition: at 2 µM, stronger effect = higher value, 0% TNFa-plus-vehicle, 100% no-TNFa wells
# [2] = inhibitors of mutant huntingtin aggregation, primary screen, imaging, exon1htt(103Q)mCFP cells, high-content imaging (AID 483;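 active = visual image review flags a hit and inhibition of aggregation exceeds 20%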;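 note: compound exposure lasted 3 days before fixation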;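 for nuclei count: percent of the per-plate median nuclei count of sample wells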); conditions: exon1htt(103Q)mCFP cell line, aggregate imaging, at 2 µM; inhibition of aggregation: stronger effect = higher value; nuclei count: measured here: cell count, toxicity
# [3] = inhibitors of E-selectin induction by TNFa, primary screen, imaging, HUVEC, immunofluorescence, MLSMR starter and 10KST1 sets (AID 487;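 active = visually confirmed hit in the image check and inhibition above 20%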;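 for inhibition: signal is fraction of cell area covered by stained E-selectin grains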;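 for nuclei count: 100% = median nuclei count of all wells on the same plate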); conditions: HUVEC TNFalpha-induced E-selectin immunofluorescence imaging, at 2 µM; inhibition: stronger effect = higher value; nuclei count: measured here: cell number, toxicity
# [4] = target: Voltage-gated potassium channel subunit beta-2 (Rattus norvegicus) (UniProt P62483); assay: KvBeta enzyme negative modulators, primary screen, biochemical, NADPH fluorescence (AID 622); conditions: recombinant KvBeta, 4-cyanobenzaldehyde reduction, at 10 µM, stronger effect = higher value;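 note: slope of raw intensity against log time taken from 70 to 1610 s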
# Chain of Voltage-gated potassium channel subunit beta-2 (Rattus norvegicus) (P62483 whole entry, looked up): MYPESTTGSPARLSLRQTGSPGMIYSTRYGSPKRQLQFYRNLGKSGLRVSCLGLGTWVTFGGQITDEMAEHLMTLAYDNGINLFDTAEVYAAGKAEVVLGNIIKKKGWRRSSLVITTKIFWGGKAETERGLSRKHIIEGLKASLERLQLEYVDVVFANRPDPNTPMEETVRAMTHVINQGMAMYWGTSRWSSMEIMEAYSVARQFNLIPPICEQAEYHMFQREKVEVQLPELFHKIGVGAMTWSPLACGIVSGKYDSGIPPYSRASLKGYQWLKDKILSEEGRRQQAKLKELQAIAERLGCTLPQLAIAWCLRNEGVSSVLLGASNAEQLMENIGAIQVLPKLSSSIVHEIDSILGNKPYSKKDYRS
# [5] = target: Voltage-gated potassium channel subunit beta-2 (Rattus norvegicus) (UniProt P62483); assay: KvBeta positive modulators, primary screen, biochemical, NADPH fluorescence (AID 623;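 active = NADPH fluorescence slope more negative than the mean of all samples by about 3 SD, 99.7% confidence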;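 note: fluorescence intensity change per second fitted from 20 to 320 s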); conditions: Recombinant KvBeta, NADPH fluorescence decrease slope, 10 min; at 10 µM; stronger effect = lower value
# [6] = target: Alpha-2C adrenergic receptor (Homo sapiens) (UniProt P18825); assay: modulators of alpha2C/GIRK thallium flux, primary screen, cell-based, HEK293 alpha2C/GIRK1/2 (AID 624;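 active = fluorescence slope after compound addition differing from the mean of all screened samples at 99.7% confidence, in either direction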;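 note: slope of fluorescence ratio to pre-addition baseline per second over 15 to 24 s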); conditions: thallium flux BTC fluorescence, at 10 µM, actives lie on both sides
# Chain of Alpha-2C adrenergic receptor (Homo sapiens) (P18825 whole entry, looked up): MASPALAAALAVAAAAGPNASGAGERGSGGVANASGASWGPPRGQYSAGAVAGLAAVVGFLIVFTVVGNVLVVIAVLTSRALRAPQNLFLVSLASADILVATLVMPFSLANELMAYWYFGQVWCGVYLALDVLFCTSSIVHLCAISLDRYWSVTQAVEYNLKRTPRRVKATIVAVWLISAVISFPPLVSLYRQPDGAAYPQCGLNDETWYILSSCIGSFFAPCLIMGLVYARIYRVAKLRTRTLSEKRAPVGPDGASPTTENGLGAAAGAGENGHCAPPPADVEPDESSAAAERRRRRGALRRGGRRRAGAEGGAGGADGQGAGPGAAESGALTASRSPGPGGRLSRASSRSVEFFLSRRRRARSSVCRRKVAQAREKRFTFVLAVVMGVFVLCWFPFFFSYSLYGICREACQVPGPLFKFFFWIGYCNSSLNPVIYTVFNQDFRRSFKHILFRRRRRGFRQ
# [7] = inhibitors of Sendai virus-induced IRF3 signaling, primary screen, TLR/RLR signaling modifier project, cell-based, Sendai virus stimulus, luciferase, 10K MLSCN set (AID 602276;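 active = inhibition at or above 50% at 10 µM; inactive = inhibition below 50%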;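 note: firefly luciferase from ISG56 promoter only with Renilla not read in this screen; 0% = Sendai virus plus DMSO and 100% = medium plus DMSO without virus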); conditions: HEK293 RL24 IRF3 luciferase reporter, at 10 µM, stronger effect = higher value
# [8] = inhibitors of poly I:C-induced TLR3 signaling, primary screen, cell-based, poly I:C stimulus, luciferase, 10K MLSCN set (AID 602277;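 active = inhibition of the reporter signal at or above 50%; inactive = inhibition below 50%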); conditions: HEK293-TLR3 RL24 IRF3 luciferase reporter, at 10 µM, stronger effect = higher value
SMILES,cell count [1],inhibition [1],inhibition of aggregation [2],nuclei count [2] [%],inhibition [3],nuclei count [3] [%],fluorescence slope [4],NADPH fluorescence slope [5],slope [6],inhibition [7],inhibition [8]
CC(C)(C)n1nnnc1CN1CCC(NC(=O)NC2CCCCC2)CC1,345,-18.5% (inactive),10.8% (inactive),93,-45.9% (inactive),115,-0.324 (inactive),9.8e-06 (inactive),0.00372 (inactive),11% (inactive),18.5% (inactive)
Cn1c(=O)c2c(nc(-n3ccnc3)n2C)n(C)c1=O,311,-8.5% (inactive),14.2% (inactive),85.8,-22.1% (inactive),104,-0.362 (inactive),8.4e-06 (inactive),0.00573 (inactive),15.7% (inactive),17.1% (inactive)
O=C(O)c1cccc(NC(=O)C23CC4CC(C2)CC(n2cnc(Cl)n2)(C4)C3)c1,571,-24.4% (inactive),-15.8% (inactive),108,-14.3% (inactive),115,-0.506 (inactive),-1.2e-05 (inactive),0.00606 (inactive),9.34% (inactive),17.3% (inactive)
Cc1ccc(NC2=NC3(CCCCC3)N=C(N)N2)c(C)c1,530,-4.7% (inactive),4.5% (inactive),76.2,-59.7% (inactive),99.3,-0.598 (inactive),-4.3e-05 (inactive),0.00486 (inactive),-10.3% (inactive),8.58% (inactive)
Cc1ccc(C2=Nc3ccccc3NC(C)(c3ccc(C)o3)C2)o1 (stereo unspecified),696,1.6% (inactive),-18.4% (inactive),100,-39.9% (inactive),100,-0.54 (inactive),1.2e-05 (inactive),0.00401 (inactive),-47.1% (inactive),-67.9% (inactive)
O=C(CSc1nc(O)c(Cc2ccccc2)c(=O)[nH]1)Nc1ccccc1,366,5.3% (inactive),0.2% (inactive),95.2,5.2% (inactive),115,-0.44 (inactive),-3e-05 (inactive),0.00311 (inactive),3.29% (inactive),24.3% (inactive)
CN(c1ccccc1)S(=O)(=O)c1ccc(C(=O)OCC(=O)N2CCOCC2)cc1,420,-5.7% (inactive),8.2% (inactive),92.9,0.3% (inactive),105,-0.583 (inactive),-6.4e-05 (inactive),0.00565 (inactive),11.4% (inactive),22% (inactive)
Cn1cccc1Cc1nnc(SCC(=O)NCC2CCCO2)n1-c1ccc(F)cc1 (stereo unspecified),716,-4% (inactive),50.2% (active),95.9,-44.1% (inactive),111,-0.537 (inactive),-3e-05 (inactive),0.00677 (inactive),10.8% (inactive),39.9% (inactive)
CCc1nc(SCc2cc(Cl)ccc2OC)n[nH]1,661,8.7% (inactive),-8.3% (inactive),95.5,-47.4% (inactive),103,-0.36 (inactive),-6.3e-05 (inactive),0.00554 (inactive),-11.3% (inactive),-22.3% (inactive)
COc1cc(-c2nnc(SCc3c(F)cccc3Cl)o2)cc(OC)c1OC,803,4.4% (inactive),8.8% (inactive),103,3.2% (inactive),106,-0.493 (inactive),-1.6e-06 (inactive),0.00634 (inactive),-11.9% (inactive),1.41% (inactive)
Cc1cc(C(F)(F)F)nc(SCC(=O)NC2=NC(=O)C(C)S2)n1 (stereo unspecified),370,6.1% (inactive),4.5% (inactive),109,19.6% (inactive),99,-0.457 (inactive),-1.9e-05 (inactive),0.00515 (inactive),-20.9% (inactive),-16.9% (inactive)
COc1ccccc1NC(=O)CSc1nnnn1-c1ccc2c(c1)OCO2,349,-9.4% (inactive),21.1% (inactive),88.6,-122% (inactive),104,-0.487 (inactive),3.9e-05 (inactive),0.00668 (inactive),12.2% (inactive),26.1% (inactive)
Nc1nc2n(n1)C(c1c(F)cccc1Cl)CC(c1ccc(F)cc1)N2 (stereo unspecified),868,3.5% (inactive),-46.8% (inactive),117,-37% (inactive),110,-0.455 (inactive),-1.9e-05 (inactive),0.0048 (inactive),-2.35% (inactive),25.6% (inactive)
Cc1nn(Cc2ccc(C(=O)NC3CCCCC3)o2)c(C)c1Br,463,-0.6% (inactive),24.1% (inactive),72.2,-30.6% (inactive),108,-0.395 (inactive),-3.4e-05 (inactive),0.00387 (inactive),7.39% (inactive),11.6% (inactive)
Cc1cccc(NC(=O)C2CCCN2C(=O)OCC(C)C)c1C (stereo unspecified),728,-6.9% (inactive),-27.8% (inactive),109,-120% (inactive),119,-0.322 (inactive),-6.4e-05 (inactive),0.00484 (inactive),5.88% (inactive),14.1% (inactive)
Cc1cc(C(=O)Nc2ccccc2C#N)n(-c2ccccc2)n1,763,7.7% (inactive),19.6% (inactive),88.3,27.3% (inactive),108,-0.556 (inactive),2.9e-05 (inactive),0.00747 (inactive),-2.18% (inactive),20.7% (inactive)
Cc1nnc(C)c2c(C)n(Cc3ccc4c(c3)OCO4)c(C)c12,679,6.2% (inactive),4.3% (inactive),74.3,-8.3% (inactive),95.8,-0.517 (inactive),4.5e-06 (inactive),0.0037 (inactive),-9.5% (inactive),-7.65% (inactive)
COP(C)(=O)c1c(C)nn(-c2ccccc2)c1C (stereo unspecified),558,6.8% (inactive),-0.1% (inactive),95.4,-11.2% (inactive),112,-0.424 (inactive),-2.1e-06 (inactive),0.00629 (inactive),8.87% (inactive),37.6% (inactive)
O=C(O)C1CCCN1S(=O)(=O)c1ccc2ccccc2c1 (stereo unspecified),609,-3.4% (inactive),-2.3% (inactive),89.5,-83.6% (inactive),106,-0.627 (inactive),-2e-06 (inactive),0.00297 (inactive),-1.98% (inactive),-11.3% (inactive)
Cc1ccc2c(c1)NC(=O)C(CC(=O)NCCN(CC(C)C)CC(C)C)O2 (stereo unspecified),659,4.4% (inactive),7.8% (inactive),102,-11% (inactive),125,-0.584 (inactive),6e-06 (inactive),0.00608 (inactive),-16.7% (inactive),-6.31% (inactive)
O=C(Cn1nc(Cc2cccnc2)c2ccccc2c1=O)NCC1CCCO1 (stereo unspecified),461,6.1% (inactive),12.1% (inactive),69.2,-96.1% (inactive),115,-0.553 (inactive),-2.6e-06 (inactive),0.00713 (inactive),11.5% (inactive),29.9% (inactive)
Cc1ccc2nc(-c3ccccn3)cc(C(=O)N3CCN(c4ncccn4)CC3)c2c1,367,-5.9% (inactive),0% (inactive),107,6% (inactive),115,-0.346 (inactive),-5.1e-05 (inactive),0.00536 (inactive),4.96% (inactive),8.03% (inactive)
N#Cc1cc2c(nc1SCC(=O)Nc1sc3c(c1C#N)CCC3)CCCCC2,606,5.3% (inactive),-0.2% (inactive),103,32.4% (inactive),104,-0.323 (inactive),-4.1e-05 (inactive),0.00575 (inactive),1.89% (inactive),-0.19% (inactive)
O=C(CSc1nnc(COc2ccc(Cl)cc2)o1)OC1CCCCC1,530,-5.9% (inactive),-7.1% (inactive),119,9.7% (inactive),103,-0.524 (inactive),-5.9e-07 (inactive),0.00539 (inactive),1.22% (inactive),-1.92% (inactive)
Cc1cc(C)nc(NC(=O)c2c(-c3c(Cl)cccc3Cl)noc2C)n1,648,2% (inactive),3.9% (inactive),95.5,-7.8% (inactive),109,-0.435 (inactive),7.7e-06 (inactive),0.00547 (inactive),-2.48% (inactive),7.12% (inactive)
Cc1nc(CNS(=O)(=O)c2cccc(F)c2)cs1,307,5% (inactive),14.1% (inactive),87.9,-10.3% (inactive),92.4,-0.506 (inactive),-3.7e-05 (inactive),0.00673 (inactive),7.13% (inactive),20.4% (inactive)

# — PubChem BioAssay
